# Laboratory results reported in PubChem BioAssay (NCATS).
# A number with no mark means an inactive call. Inconclusive results are not listed. Calls of active or inactive are those of the source. The call rests on the fitted dose curve; in most records, active means well fitted curve in the direction sought with a large enough effect; inconclusive means small, poorly fitted or top-dose-only effect, or another doubt; inactive means no such curve, though single readings can be large; an effect the other way counts as inactive or inconclusive.
# Molecular target: Ubiquitin carboxyl-terminal hydrolase 2 (Homo sapiens) (UniProt O75604)
# Test: qHTS Validation Assay for Inhibitors of Ubiquitin-specific Protease USP2a Using CHOP2 as the Reporter (AID 463106);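 further: plate controls were DMSO for no effect and full inhibition by NEM for full effect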
# Conditions: USP2a cleavage of CHOP2 reporter, enzymatic; series mostly up to 38.3 µM; activity, negative = inhibition: at the top concentration
# Method in brief: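 10nM USP2 core + cpd, 30min RT; add 25nM Ub-CHOP2/25nM substrate; 60min RT; FI 485/531nm. Buffer Tris pH 8.0, CaCl2, BME, CHAPS. Norm. to NEM = 100% inhibition; time-zero read flags fluorescent artifacts.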
# Chain of Ubiquitin carboxyl-terminal hydrolase 2 (Homo sapiens) (O75604 whole entry, looked up): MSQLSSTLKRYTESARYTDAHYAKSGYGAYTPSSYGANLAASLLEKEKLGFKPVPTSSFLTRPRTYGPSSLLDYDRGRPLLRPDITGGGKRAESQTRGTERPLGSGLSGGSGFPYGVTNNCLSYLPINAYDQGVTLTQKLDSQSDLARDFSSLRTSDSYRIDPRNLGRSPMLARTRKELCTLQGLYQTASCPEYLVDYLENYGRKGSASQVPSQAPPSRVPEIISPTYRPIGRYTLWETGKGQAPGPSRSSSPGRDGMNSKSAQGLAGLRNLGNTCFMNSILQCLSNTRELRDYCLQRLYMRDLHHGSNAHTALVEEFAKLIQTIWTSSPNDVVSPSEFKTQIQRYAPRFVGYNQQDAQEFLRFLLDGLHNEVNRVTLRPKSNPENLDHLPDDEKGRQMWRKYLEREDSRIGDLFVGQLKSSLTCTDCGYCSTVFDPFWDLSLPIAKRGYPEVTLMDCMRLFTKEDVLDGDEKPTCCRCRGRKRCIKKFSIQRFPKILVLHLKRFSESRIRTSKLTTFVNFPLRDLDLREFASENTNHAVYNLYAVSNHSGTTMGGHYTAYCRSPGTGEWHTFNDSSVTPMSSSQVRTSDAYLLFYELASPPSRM
row,SMILES,"activity, negative = inhibition [%]"
1,C[N+]1(C)CCOC(O)(c2ccc(-c3ccc(C4(O)C[N+](C)(C)CCO4)cc3)cc2)C1 (stereo not drawn),-2.25
2,COc1ccc2[nH]cc(CCN)c2c1,-3.56
3,NC(CCCCCP(=O)(O)O)C(=O)O (stereo not drawn),0.422
4,CC(C)NP(=O)(NC(C)C)OP(=O)(NC(C)C)NC(C)C,0.189
5,C[C@]12Cc3cn4c(nc3C=C1CCC1C2CC[C@@]2(C)[C@H]1CC[C@@]2(O)C#N)nc1ccccc14 (stereo partly drawn),-2.4
6,CCCN1CC[C@@H]2c3cc(O)ccc3CC[C@@H]21,1.79
7,NCCCP(=O)(O)O,-0.0391
8,C[N+](C)(C)CCOC(=O)CBr,-2.51
9,C=CCN1C[C@@H](C)N([C@H](c2ccc(C(=O)N(CC)CC)cc2)c2cccc(OC)c2)C[C@@H]1C,1.05
10,Cc1o[nH]c(=O)c1CC(N)C(=O)O (stereo not drawn),1.1
11,C[N+](C)(C)CC#CCN1CCCC1=O,1.08
12,NC(C(=O)O)c1cc(=O)[nH]o1 (stereo not drawn),0.139
13,O=C(O)c1cc[c]([Hg][Cl])cc1,5.21
14,C[Se]C[C@H](N)C(=O)O,-0.864
15,CO[C@H]1CC=C2CCN3CCC4=C(CC(=O)OC4)[C@]23C1,-0.348
16,COc1ccc(CNC(=O)/C=C/c2ccc3[nH]cc(CCN(C)C)c3c2)cc1,-0.394
17,COc1ccc(OC)c(C(O)C(C)N)c1 (stereo not drawn),3.66

row,SMILES,"activity, negative = inhibition [%]"
1,CC12NC(Cc3ccccc31)c1ccccc12 (stereo not drawn),1.55
2,NC(=O)c1ccc(OCC(O)CN2CC=C(c3ccc(F)cc3)CC2)cc1 (stereo not drawn),-2.65
3,C=CCN1CC[C@]23c4c5ccc(O)c4O[C@H]2/C(=N/NC(=O)c2ccccc2)CC[C@@]3(O)[C@H]1C5,-0.637
4,CC(=O)NBr,1.91
5,CN1CCc2cccc(Cl)c2CC1,1.23
6,CN(C(=O)Cc1ccc(Cl)c(Cl)c1)C(CN1CCCC1)c1cccc(OCC(=O)O)c1 (stereo not drawn),-0.219
7,C[C@@H]1O[C@H](C[N+](C)(C)C)CS1,1.82
8,CCCN(CCC)C1CCc2cccc(O)c2C1 (stereo not drawn),2.8
9,C[C@H](Cc1ccc2c(c1)OC(C(=O)O)(C(=O)O)O2)NC[C@H](O)c1cccc(Cl)c1,-2.02
10,CC(Cc1ccc(OCC(=O)O)cc1)NCC(O)c1cccc(Cl)c1 (stereo not drawn),-1.4
11,NCCc1ccc(S(=O)(=O)F)cc1,-0.55
12,Clc1ccc(N2CC3CCC(C2)N3)nn1,0.166
13,NC(=O)c1cc(N2CC2)c([N+](=O)[O-])cc1[N+](=O)[O-],4.34
14,O=S1(=O)N(CCN2CC=C(c3c[nH]c4cc(F)ccc34)CC2)c2cccc3c2N1CCC3,-8.79
15,NC(Cc1ccc(N(CCCl)CCCl)cc1)C(=O)O (stereo not drawn),-0.704
16,N[C@@H](CCl)C(=O)O,0.189
17,NC(N)=NOCC[C@H](N)C(=O)O,-1.78

# Molecular target: DNA polymerase III PolC-type (Bacillus subtilis (strain 168)) (UniProt P13267)
# Test: qHTS Validation Assay for the Inhibitors of DNA Replication in Gram-Positive Bacteria (AID 485295); further: potency means the concentration at half of the fitted maximal effect;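 on activity change, negative = inhibition: reconstituted holoenzyme with PolC plus beta clamp SSB and primase; PicoGreen fluorescence of double-stranded DNA made on primed circular M13 template; 0% = DMSO wells and -100% = EDTA-quenched background wells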
# Conditions: Gram-positive bacterial DNA replication assay; series mostly up to 57.1 µM; activity change, negative = inhibition: at the top concentration
# Method in brief: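 PicoGreen fluorescence (ex 480–485/em 535–540 nm) reports dsDNA synthesized on ssM13Gori template with dNTPs/NTPs. Enzyme: holoenzyme rebuilt from purified PolC, beta subunit, SSB and primase. Compound preincubated before substrate addition; RT throughout.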
# Chain of DNA polymerase III PolC-type (Bacillus subtilis (strain 168)) (P13267 whole entry, looked up): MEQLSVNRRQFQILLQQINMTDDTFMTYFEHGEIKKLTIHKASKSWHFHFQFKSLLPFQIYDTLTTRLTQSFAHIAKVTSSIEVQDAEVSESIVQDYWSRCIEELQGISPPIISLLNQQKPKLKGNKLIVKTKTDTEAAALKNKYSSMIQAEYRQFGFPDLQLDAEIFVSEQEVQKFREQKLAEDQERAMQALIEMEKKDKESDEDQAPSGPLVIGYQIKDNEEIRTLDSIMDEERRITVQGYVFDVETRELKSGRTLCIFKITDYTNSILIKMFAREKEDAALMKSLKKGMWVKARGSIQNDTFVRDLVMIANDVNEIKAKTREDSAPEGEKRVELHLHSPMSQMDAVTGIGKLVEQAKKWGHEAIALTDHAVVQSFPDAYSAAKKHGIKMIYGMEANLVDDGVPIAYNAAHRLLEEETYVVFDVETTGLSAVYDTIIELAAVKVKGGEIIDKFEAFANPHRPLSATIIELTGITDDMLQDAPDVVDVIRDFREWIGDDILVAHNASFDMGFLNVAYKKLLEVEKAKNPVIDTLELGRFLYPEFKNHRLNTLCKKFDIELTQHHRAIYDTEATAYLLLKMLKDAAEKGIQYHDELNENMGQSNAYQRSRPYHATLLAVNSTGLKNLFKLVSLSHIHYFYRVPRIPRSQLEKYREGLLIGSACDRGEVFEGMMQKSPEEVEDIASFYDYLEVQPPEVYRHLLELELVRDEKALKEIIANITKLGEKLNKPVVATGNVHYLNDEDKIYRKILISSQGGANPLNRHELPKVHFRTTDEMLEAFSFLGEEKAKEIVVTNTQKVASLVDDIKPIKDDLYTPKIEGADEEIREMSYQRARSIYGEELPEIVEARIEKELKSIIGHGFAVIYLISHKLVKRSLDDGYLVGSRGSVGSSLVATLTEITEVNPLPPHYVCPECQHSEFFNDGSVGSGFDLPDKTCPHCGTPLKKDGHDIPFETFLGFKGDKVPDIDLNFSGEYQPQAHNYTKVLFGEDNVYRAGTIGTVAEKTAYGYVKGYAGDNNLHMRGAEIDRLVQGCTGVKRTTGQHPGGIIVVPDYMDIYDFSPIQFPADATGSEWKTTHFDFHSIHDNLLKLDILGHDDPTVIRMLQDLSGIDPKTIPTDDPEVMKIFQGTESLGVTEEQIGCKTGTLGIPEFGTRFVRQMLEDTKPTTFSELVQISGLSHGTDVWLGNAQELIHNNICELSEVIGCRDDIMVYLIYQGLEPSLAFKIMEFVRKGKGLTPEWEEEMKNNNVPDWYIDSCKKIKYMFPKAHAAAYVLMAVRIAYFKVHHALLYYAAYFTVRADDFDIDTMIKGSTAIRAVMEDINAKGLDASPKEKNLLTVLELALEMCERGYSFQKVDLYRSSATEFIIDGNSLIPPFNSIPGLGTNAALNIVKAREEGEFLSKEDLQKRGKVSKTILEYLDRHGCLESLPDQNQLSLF
SMILES,"activity change, negative = inhibition [%]",Potency
C[N+]1(C)CCOC(O)(c2ccc(-c3ccc(C4(O)C[N+](C)(C)CCO4)cc3)cc2)C1 (stereo not drawn),-3.15,–
COc1ccc2[nH]cc(CCN)c2c1,3.25,–
NC(CCCCCP(=O)(O)O)C(=O)O (stereo not drawn),-14.6,–
CC(C)NP(=O)(NC(C)C)OP(=O)(NC(C)C)NC(C)C,-0.306,–
C[C@]12Cc3cn4c(nc3C=C1CCC1C2CC[C@@]2(C)[C@H]1CC[C@@]2(O)C#N)nc1ccccc14 (stereo partly drawn),-5.73,–
CCCN1CC[C@@H]2c3cc(O)ccc3CC[C@@H]21,1.85,–
NCCCP(=O)(O)O,-4.15,–
C[N+](C)(C)CCOC(=O)CBr,6.36,–
C=CCN1C[C@@H](C)N([C@H](c2ccc(C(=O)N(CC)CC)cc2)c2cccc(OC)c2)C[C@@H]1C,-3.46,–
Cc1o[nH]c(=O)c1CC(N)C(=O)O (stereo not drawn),-3.78,–
C[N+](C)(C)CC#CCN1CCCC1=O,-3.65,–
NC(C(=O)O)c1cc(=O)[nH]o1 (stereo not drawn),-1.22,–
O=C(O)c1cc[c]([Hg][Cl])cc1,–,4.74 µM (active)
C[Se]C[C@H](N)C(=O)O,-2.18,–
CO[C@H]1CC=C2CCN3CCC4=C(CC(=O)OC4)[C@]23C1,0.35,–
COc1ccc(CNC(=O)/C=C/c2ccc3[nH]cc(CCN(C)C)c3c2)cc1,2.56,–
COc1ccc(OC)c(C(O)C(C)N)c1 (stereo not drawn),8.99,–

SMILES,"activity change, negative = inhibition [%]",Potency
CC12NC(Cc3ccccc31)c1ccccc12 (stereo not drawn),-0.452,–
NC(=O)c1ccc(OCC(O)CN2CC=C(c3ccc(F)cc3)CC2)cc1 (stereo not drawn),1.66,–
C=CCN1CC[C@]23c4c5ccc(O)c4O[C@H]2/C(=N/NC(=O)c2ccccc2)CC[C@@]3(O)[C@H]1C5,-0.0776,–
CC(=O)NBr,4.01,–
CN1CCc2cccc(Cl)c2CC1,2.92,–
CN(C(=O)Cc1ccc(Cl)c(Cl)c1)C(CN1CCCC1)c1cccc(OCC(=O)O)c1 (stereo not drawn),3.73,–
C[C@@H]1O[C@H](C[N+](C)(C)C)CS1,-1.66,–
CCCN(CCC)C1CCc2cccc(O)c2C1 (stereo not drawn),0.366,–
C[C@H](Cc1ccc2c(c1)OC(C(=O)O)(C(=O)O)O2)NC[C@H](O)c1cccc(Cl)c1,5.77,–
CC(Cc1ccc(OCC(=O)O)cc1)NCC(O)c1cccc(Cl)c1 (stereo not drawn),7.69,–
NCCc1ccc(S(=O)(=O)F)cc1,2.81,–
Clc1ccc(N2CC3CCC(C2)N3)nn1,4.59,–
NC(=O)c1cc(N2CC2)c([N+](=O)[O-])cc1[N+](=O)[O-],1.55,–
O=S1(=O)N(CCN2CC=C(c3c[nH]c4cc(F)ccc34)CC2)c2cccc3c2N1CCC3,-10.1,–
NC(Cc1ccc(N(CCCl)CCCl)cc1)C(=O)O (stereo not drawn),-0.784,–
N[C@@H](CCl)C(=O)O,-4.73,–
NC(N)=NOCC[C@H](N)C(=O)O,-7.06,–
